Reference: PubChem BioAssay AID651815 (National Center for Advancing Translational Sciences (NCATS), 2012)
Out of some 2,100 compounds screened, about 1,100 (52%) were called active. Roughly 29% stayed inconclusive and do not appear here. The call rests on the fitted dose curve; in most records, active means well fitted inhibition curve with a large enough effect; inconclusive means small, poorly fitted or top-dose-only effect; inactive means no such curve, though single readings can be large or run the other way. So high a share suggests a set chosen from earlier hits. This is one part of the list.

The molecules below were run against DNA dC->dU-editing enzyme APOBEC-3F (Homo sapiens) (UniProt Q8IUX4) (assay: qHTS for inhibitors of Vif-A3F interactions: Cherry picks counterscreen). Details: HeLa A3F-eYFP/Vif cells, eYFP fluorescence, 24 h; series mostly up to 46.1 µM.
Procedure, shortened: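 HeLa cells stably expressing A3F-eYFP and Vif, cultured overnight, then treated 24 h at 37 degrees C with compounds at several concentrations; yellow fluorescence (488 nm Ex/500-530 nm Em) imaged on Acumen; MG132 positive control.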
Further: nearly all actives have a fitted effect of over 65% in size.
Potency means the concentration at half of the fitted maximal effect.

DNA dC->dU-editing enzyme APOBEC-3F (Homo sapiens), sequence (Q8IUX4 whole entry, looked up): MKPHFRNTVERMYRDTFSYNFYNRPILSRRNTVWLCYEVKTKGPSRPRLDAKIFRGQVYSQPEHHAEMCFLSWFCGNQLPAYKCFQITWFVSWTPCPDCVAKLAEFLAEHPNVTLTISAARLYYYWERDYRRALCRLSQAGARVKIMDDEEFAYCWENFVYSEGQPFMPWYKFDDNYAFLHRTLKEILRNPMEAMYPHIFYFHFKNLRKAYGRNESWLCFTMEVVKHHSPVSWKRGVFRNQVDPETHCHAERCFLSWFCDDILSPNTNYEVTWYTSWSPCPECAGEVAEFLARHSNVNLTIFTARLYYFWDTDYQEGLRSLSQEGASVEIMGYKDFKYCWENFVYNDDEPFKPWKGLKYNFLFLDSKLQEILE

| Compound | Potency |
| --- | --- |
| Cc1noc(C)c1COc1ccc(C(=O)NNC(=O)c2ccccc2)cc1 | 4.98 µM (active) |
| O=C(O)CSc1cc(NS(=O)(=O)c2cccc([N+](=O)[O-])c2)c2ccccc2c1O | inactive |
| CCOC(=O)c1c(CN(CC)CC)n(-c2ccccc2)c2ccc(O)cc12 | inactive |
| CCc1cccc2c(C(O)c3c[nH]c4ccccc34)c[nH]c12 (stereo not drawn) | 20.6 µM (active) |
| C/C(CC(=O)NCc1ccco1)=N\NC(=O)COc1ccc(Cl)cc1Cl | 12.5 µM (active) |
| CN(C)c1ccc(/C=C/c2cc(N(C)C)nc3ccccc23)cc1 | 8.2 µM (active) |
| COc1cc(N(C)C)c(OC)cc1/C=C/c1ccnc2ccccc12 | 23.1 µM (active) |
| Cc1ccc(NC(=O)CSc2n[nH]c(-c3ccccn3)n2)cc1 | inactive |
| CCCn1nc(C(=O)N2CC(=O)Nc3ccccc32)c2ccccc2c1=O | 11.2 µM (active) |
| CCOC(=O)c1sc(NC(=S)NC(=O)c2ccco2)nc1C | inactive |
| COc1cc(/C=C2/SC(=S)N(Cc3ccccc3)C2=O)cc(Cl)c1O | 3.96 µM (active) |
| O=[N+]([O-])c1ccc(Oc2cccc3cccnc23)c([N+](=O)[O-])c1 | 14 µM (active) |
| CCN(CC)c1nc2ccccc2nc1C(C#N)C(=O)NCCc1ccccc1 (stereo not drawn) | 7.31 µM (active) |
| C=C(C)CNC(=S)NNC(=O)c1ccco1 | inactive |
| CC(=O)c1cccc(-c2ccnc3c2CC(C(=O)NCC2CCOCC2)O3)c1 (stereo not drawn) | 4.44 µM (active) |
| Cc1ccc(O)c(NC(=O)c2cc(-c3ccccc3O)no2)c1 | 20.6 µM (active) |
| CCN(CC)c1ccc2c(c1)OC(N)=C(C#N)C2c1cccnc1 (stereo not drawn) | 14 µM (active) |
| COc1cc(C2Oc3ccccc3C=C2[N+](=O)[O-])cc(OC)c1OC (stereo not drawn) | 15.8 µM (active) |
| COCCNC(=S)N/N=C(\C)c1ccccc1O | inactive |
| C(=Cc1c[nH]c2ccccc12)c1nccc2ccccc12 | 20.6 µM (active) |
| COc1ccc2nc(C)cc(SCC(=O)N/N=C/c3cccc4ccccc34)c2c1 | 6.27 µM (active) |
| COc1ccc(-c2coc3cc4oc(=O)cc(-c5ccccc5)c4cc23)cc1F | 1.98 µM (active) |
| COc1ccc(C(=O)c2sc3nc(C)cc(-c4cccs4)c3c2N)cc1 | 20.6 µM (active) |
| Cc1ccc(-c2cc(-c3ccco3)c3c(N)c(C(=O)NN)oc3n2)cc1 | 14.6 µM (active) |
| COC(=O)c1cccc(NS(=O)(=O)c2ccc(OC)cc2)c1C | 3.53 µM (active) |

| Compound | Potency |
| --- | --- |
| CCOC(=O)c1ccc(NC(=S)Nc2cccc(C)n2)cc1 | inactive |
| CC(C)CC(=O)NC(=S)N(Cc1ccccc1)Cc1ccccc1 | inactive |
| CCS(=O)(=O)N1N=C(c2ccc(C)cc2)CC1c1cc2ccc(OC)cc2nc1Cl (stereo not drawn) | inactive |
| CCOC(=O)c1ccc(/C=C2/C=C(c3ccccc3)N(c3ccc(Cl)c(C(=O)O)c3)C2=O)cc1 | 20.6 µM (active) |
| N#C/C(=C\c1ccc(C(=O)O)cc1)c1nc2sc3c(c2c(=O)[nH]1)CCCC3 | inactive |
| Cc1ccc(Cn2c(SCc3ccc(C(=O)NC4CCCC4)cc3)nc3ccncc32)cc1 | inactive |
| COc1ccc(S(=O)(=O)Nc2cccc(-c3ccc4nncn4n3)c2)cc1F | 1.98 µM (active) |
| Cc1c2ccccc2nc2c(F)c(NC(C)C)c(F)c(F)c12 | 6.51 µM (active) |
| CC(=O)/C(=C\N(C)C)Sc1ccc(Cl)cc1 | inactive |
| C/C(=N/N=C(\C)c1ccccc1O)c1ccccc1O | 18.4 µM (active) |
| CCC(C)n1c(NC(=O)c2ccccc2)c(C#N)c2nc3ccccc3nc21 (stereo not drawn) | 18.4 µM (active) |
| NNC(=O)c1cc2sccc2s1 | inactive |
| N#C/C(=C/c1cccs1)c1ccccn1 | 15.8 µM (active) |
| CCOC(=O)c1sc2cc([N+](=O)[O-])cc(SCC(C)C)c2c1N | 2.31 µM (active) |
| CC(=O)Nc1sc(/C(C#N)=C\c2cccc(Cl)c2)nc1-c1ccc(C)cc1 | 11.6 µM (active) |
| COc1cccc(C2=CC(c3ccccc3)n3nnnc3N2)c1 (stereo not drawn) | 1.98 µM (active) |
| Cc1ccc(/C=N/NC(=O)c2cc(C)oc2C)cc1 | 7.04 µM (active) |
| CCCn1c(C2CCCN2c2nc(-c3cccc(Br)c3)cs2)nc2ccccc21 (stereo not drawn) | inactive |
| CC(=O)Nc1cccc(-c2ccnc3c2CC(C)(C(=O)Nc2cccc(C(C)=O)c2)O3)c1 (stereo not drawn) | 9.94 µM (active) |
| O=C1NC(=Nc2ccc(O)cc2)S/C1=C/c1ccco1 | 12.5 µM (active) |
| Cc1oc(C)c2c(=O)ccc3c(c12)OC(N)=C(C#N)C3c1ccc(F)cc1 (stereo not drawn) | inactive |
| CN(C)c1ccc(/C=C2\SC(N3CCCCC3)=NC2=O)cc1 | 23.1 µM (active) |
| C=CCSc1nnc(C)c(/C=C/Nc2ccc(Cl)cc2)n1 | 18.4 µM (active) |
| CN(C)c1ccc(/C=C/c2ccnc3ccc(-c4ccccc4)cc23)cc1 | 9.2 µM (active) |
| CCOC(=O)N1CCc2c(sc3c2C(=O)NC(c2ccc(N(C)C)cc2)N3)C1 (stereo not drawn) | 9.2 µM (active) |

| Compound | Potency |
| --- | --- |
| C=CCOc1ccc2nc(NC(=O)OC)[nH]c2c1 | 2.5 µM (active) |
| COc1cc(C2Sc3ccccc3NC3=C2C(=O)OC3)cc(OC)c1OC (stereo not drawn) | 17.7 µM (active) |
| COc1cnc(-c2ccccn2)nc1Oc1ccc(F)cc1F | inactive |
| CCCCOc1ccc(/C=C/C2=CC(C)(C)NC(=S)N2)cc1OCC | inactive |
| CCCCN(CCC(=O)O)c1ccc(/C=C/c2ccnc3ccccc23)cc1 | 18.4 µM (active) |
| O=[N+]([O-])c1ccc(N2CCN(Cc3ccccc3)CC2)c2c1no[n+]2[O-] | 15.8 µM (active) |
| CCCCCCc1cc2cc(-c3nnc(-c4ccccc4OC)o3)c(=O)oc2cc1O | 1.98 µM (active) |
| CN(C)c1ccc(/C=C2\NC(=S)N(Cc3ccccc3)C2=O)cc1 | 2.23 µM (active) |
| Cc1ccccc1NC(=O)CSC1=C(C#N)C(c2ccsc2)CC(=O)N1 (stereo not drawn) | inactive |
| CN1C(=O)N(C)c2ccc(C=O)c3cccc1c23 | inactive |
| CCOc1ccccc1Nc1nnc(-c2cc3cc(OC)ccc3oc2=O)s1 | 9.2 µM (active) |
| Cc1cc(/C=C2\SC(=Nc3ccccc3)NC2=O)c(C)n1-c1ccc(S(N)(=O)=O)cc1 | 1.98 µM (active) |
| COc1cc(OC)c(/C=C2\SC(=O)N(CC(=O)Nc3ccccc3F)C2=O)c(OC)c1 | 12.5 µM (active) |
| Cc1sc2nc(SCC(=O)N3CCOCC3)[nH]c(=O)c2c1-c1ccccc1 | inactive |
| O=C(O)CSc1c2ccccc2cc2ccccc12 | inactive |
| Cc1ccc2nccc(/C=C/c3ccc(N(C)C)cc3)c2c1 | 9.2 µM (active) |
| N#CCC(=O)N/N=C/c1ccc(N2N=C(c3ccccc3)CC2c2ccccc2)cc1 (stereo not drawn) | 16.4 µM (active) |
| O=C(CSc1nc(-c2ccco2)cc(C(F)(F)F)n1)Nc1cccnc1 | 11.2 µM (active) |
| O=C1c2cccc3c(N4CCCCC4)ccc(c23)C(=O)N1c1ccc(O)cc1 | inactive |
| CCCCN1C(=O)/C(=C2/Sc3ccccc3N2C)S/C1=N\c1ncn[nH]1 | 20.6 µM (active) |
| CC(C)(C)n1ncc2c(=O)n(CC(=O)NCc3ccc(F)cc3)cnc21 | 14 µM (active) |
| O=C1c2cccc3c(N4CCCCC4)ccc(c23)C(=O)N1c1ccccc1O | inactive |
| COc1cccc(Cn2c(-c3nonc3N)nc3ccccc32)c1 | 1.58 µM (active) |
| Cc1cc(C)c2nccc(/C=C/c3ccc(N(C)C)cc3)c2c1 | 13 µM (active) |
| COc1ccc(OC)c(NC(=O)Cn2cnc3onc(-c4ccc(Cl)cc4)c3c2=O)c1 | inactive |

| Compound | Potency |
| --- | --- |
| Cc1ccc(CNC(=O)C2CC(c3cc(C(F)(F)F)cc(C(F)(F)F)c3)=NO2)o1 (stereo not drawn) | 7.04 µM (active) |
| O=C(N/N=C/c1ccc(Cl)cc1)c1cc(-c2cccnc2)nc2ccccc12 | 4.44 µM (active) |
| CCOC(=O)Nc1cc2c(c(N)n1)N=C(c1ccccc1)CN2 | 0.116 µM (active) |
| COCCN1C(=O)/C(=C/c2ccc(N3CCCC3)cc2C)SC1=S | 2.91 µM (active) |
| COc1ccccc1CNc1nc2ccc(C)cc2n2nnnc12 | 23.1 µM (active) |
| O=C1Nc2ccc(Br)cc2C12NNc1ccccc1O2 (stereo not drawn) | 14 µM (active) |
| Cc1ccc(S(=O)(=O)CCSc2nc(C)cc(C(F)(F)F)c2C#N)cc1 | 12.5 µM (active) |
| COc1cc(/C=C2/SC(=S)N(CCC(=O)Nc3ccccc3)C2=O)cc(OC)c1OC | 23.1 µM (active) |
| COc1ccccc1Nc1nnc(SCC2CCCCO2)s1 (stereo not drawn) | 14 µM (active) |
| CN(C)c1ccc(/C=C2/C[N+](C)(C)C/C(=C/c3ccc(N(C)C)cc3)C2=O)cc1 | 7.31 µM (active) |
| O=C1c2ccccc2-c2onc3c(N4CCN(C5CCCCC5)CC4)cc(NCCO)c1c23 | 5.8 µM (active) |
| Cc1ccc(C(=O)NCCn2c(N)c(C#N)c3nc4ccccc4nc32)cc1 | 18.4 µM (active) |
| Cc1cc(C)c2cc3c(N)c(C(=O)Nc4c(C)[nH]c(=O)[nH]c4=O)sc3nc2c1 | 18.4 µM (active) |
| O=C(Cn1nc2c(cc1=O)CCCC2)NCc1ccc(Cl)cc1 | 16.4 µM (active) |
| CCOC(=O)N1CCN(c2c(NCc3ccc(F)cc3)c(=O)c2=O)CC1 | 17.7 µM (active) |
| N#Cc1cc2ccccc2nc1SCc1ccccn1 | 16.4 µM (active) |
| CC(C)c1ccc(C(=O)NCCCNC(=O)c2cnccn2)cc1 | inactive |
| O=C1CC(c2ccccc2)Cc2[nH]c(=O)c(-c3nc(-c4cccc(Cl)c4)cs3)cc21 (stereo not drawn) | 4.11 µM (active) |
| CC1=C/C(=C\C=C(C#N)C#N)N(C)c2ccccc21 | 3.26 µM (active) |
| O=C(c1[nH]c(C(F)(F)F)nc1-c1ccccc1)N1CCN(c2cccc(C(F)(F)F)n2)CC1 | 2.8 µM (active) |
| C/C(CC(=O)NCc1ccc(Cl)cc1)=N\NC(=O)COc1ccc(C)cc1Br | 15.8 µM (active) |
| CC1=C(C(=O)Nc2cccc(F)c2)C(c2ccsc2)C2=C(CC(C)(C)CC2=O)N1 (stereo not drawn) | 2.8 µM (active) |
| CNc1cncc(-c2cc(C)c(O)c(C)c2)n1 | 4.44 µM (active) |
